# Experimental data from PubChem BioAssay AID2685 (National Center for Advancing Translational Sciences (NCATS), 2010).
# Several values for one entry are separate records, joined by “and”; a condition that tells them apart may be missing. Equal entries are not always repeated. Among all 320,000 compounds or so, about 2,100 (0.66%) were called active. Not shown: some 53% with an inconclusive outcome. Calls follow the shape of the dose curve; as a rule, active = well fitted inhibition curve with a large enough effect in the signal ratio, with a control signal flat (not every such curve was filed as active); inconclusive = small, poorly fitted or top-dose-only effect, or effect the other way, or a change in a side signal; inactive = flat fitted curve, though single readings scatter; the % refers to the signal ratio. Many of the other results were omitted from the sample, so actives are more common in it than they were.
# Experiment: qHTS Assay for Lipid Storage Modulators in Drosophila S3 Cells;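 as to cell number change: cells counted by Cell Tracker Red CMTPX staining in the red channel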; as to lipid storage change, negative = inhibition: % is scaled to controls: 0 for no effect and ±100 for the full control effect
# Conditions: BODIPY lipid droplet fluorescence, 18-24 h, cells fed with added oleic acid; cell number change: measured here: cell count max response; series mostly up to 46.1 µM; lipid storage change, negative = inhibition: at the top concentration
# Description: NIH Molecular Libraries Probe Production Centers Network [MLPCN] NIH Chemical Genomics Center [NCGC] MLPCN Grant: 1 R03 MH085686-01 Assay Submitter (PI): Beller, Mathias; Max-Planck-Institut fur Biophysikalische Chemie NCGC Assay Overview: Storing lipids as a reservoir for energy or the anabolism of elementary metabolites is a common feature of probably all cells and is conserved from bacteria to humans. The universal cellular lipid storage organelle is the so-called lipid storage droplet (LD). Although ubiquitous, LDs share a simple structure composed of a hydrophobic core that harbors the storage lipids, which is shielded by a droplet-specific phospholipid monolayer to which proteins are attached. The current model of LD biogenesis involves an incorporation of the lipid core into the membrane leaflets of the endoplasmic reticulum (ER) followed by a subsequent budding-like maturation of a LD, which ultimately pinches off. Once released, LD volume can increase by localized lipogenesis or fusion of existing droplet. Storage lipids are re-mobilized enzymatically by lipase activity. Lipase regulation in the adipocyte is heavily studied and involves multiple components including catecholamine signaling, the LD-associated proteins Perilipin and comparative gene identification (CGI-58) and at least two lipases named hormone sensitive lipase (HSL) and adipocyte triglyceride lipase (ATGL). LD regulation outside of the adipocyte is poorly understood and only few components are known. However, there is an urgent need to learn more about ectopic fat depots as mislocalized storage of lipids, for example in the liver or muscle, is an eminent health problem associated with insulin resistance or the metabolic syndrome. We developed a laser-scanning cytometer assay to enable 1,536-well screening and combined the results of the small molecules screen with an RNAi database based on lipid storage.
# Triacsin C (Sigma-Aldrich T-4540), an inhibitor of long-chain fatty acyl CoA synthetase that blocks synthesis of triglycerides, was used as a positive control for lipid under-storage. A total of 23 nL of compound solution of different concentrations were transferred to the assay plates using a Kalypsys pin tool equipped with a 1,536-pin array containing 10-nL slotted pins (FP1S10, 0.457-mm diameter, 50.8 mm long; V&P Scientific). One microliter of oleic acid (400 uM) was added, and the plate was lidded with stainless steel rubber gasket lined lids containing pinholes. […] Fluorescence was detected by excitation of the fluorophores with a 488-nm laser on an Acumen Explorer (TTP Lab Tech). The total intensity in channel 2 (500-530 nm) reflected lipid droplet accumulation. Cells were detected using channel 3 (575-640 nm) with 5-um width and 100-um depth filters. The ratio of the number of objects in PMT channel 2 over the number of objects in PMT channel 3 was also calculated. Percent activity was computed relative to an internal control (100% inhibited lipid droplet deposition due to the presence of 20 uM Triacsin C), which was added to 32 wells/plate.
# Potency is read from the fitted curve at half-maximal effect.
SMILES,"lipid storage change, negative = inhibition",cell number change,Potency,outcome
Cc1cc2ccccn2c1C(C[N+](=O)[O-])c1ccc(N(C)C)cc1 (stereo not given),7.67% (inactive),12.9%,,
Cn1ccs/c1=N\S(=O)(=O)c1ccc(Br)cc1,,,,inactive
O=C1Nc2ccc(Br)cc2C1(O)Cc1ccncc1 (stereo not given),14.5% (inactive),16.8%,,
Cc1ccc(NC(=O)C(C)OC(=O)COc2cccc(C(F)(F)F)c2)cc1 (stereo not given),,3.29%,,inactive
COc1ccc(C)cc1NC(=O)C1CCN(S(=O)(=O)c2cccc3cccnc23)CC1,,-24.8%,10.3 µM (active),
COc1ccc(NC(=O)C2CCCN(S(=O)(=O)c3ccc4c(c3)oc(=O)n4C)C2)c(OC)c1 (stereo not given),11.1% (inactive),13.3%,,
Cc1ccc(C2C(C(=O)c3ccco3)=C(O)C(=O)N2c2ncccn2)cc1 (stereo not given),14.9% (inactive),10.6%,,
CC(=O)N1CCc2cc(S(=O)(=O)CCC(=O)N3CCN(c4ccccn4)CC3)ccc21,11.4% (inactive),3.02%,,
CCOC(=O)c1sc(NC(=O)c2ccccc2C(=O)O)c(C(=O)OCC)c1C,9% (inactive),-2.04%,,
COc1ccc(C2CC(c3cccs3)=NN2C(=O)CCC(=O)O)cc1 (stereo not given),2.58% (inactive),-0.88%,,
O=C(CSCc1ccc(F)cc1)Nc1ccc(F)cc1,0.0604% (inactive),14.6%,,
CCC(C)(C)NC(=O)CN(Cc1ccc2c(c1)OCO2)C(=O)CCC(=O)Nc1ccccn1,-29.1% (inactive),,,
Cn1c(-c2ccccn2)[n+](C)c2ccccc21,-16.5% (inactive),8.68%,,
COc1ccc(C2C3=C(CC(C)(C)CC3=O)N(CC(=O)O)C3=C2C(=O)CC(C)(C)C3)cc1OC,,-17.9%,,inactive
CCOc1ccc(CCNC(=O)c2ccc(OCc3c(C)noc3C)cc2)cc1OCC,,14.1%,11.6 µM (active),
Cc1ccc(C)c(NC(=O)CN(C)C(=O)Cc2ccccc2)c1,3.1% (inactive),0.0719%,,
Cc1nnc(SCC(=O)N(C)c2c(N)n(Cc3ccccc3)c(=O)[nH]c2=O)n1Cc1ccccc1,,4.04%,,inactive
COc1cccc(N2C(=O)C3CCCN3C2c2cccs2)c1 (stereo not given),,,,inactive
Cc1nn(-c2ccc(F)cc2)c(C)c1CN1CCN(CCC(C)C)C(CCO)C1 (stereo not given),3.51% (inactive),12.5%,,
CCOC(=O)c1[nH]c(C)c(C(=O)OCCN2C(=O)c3ccccc3C2=O)c1C,7.23% (inactive),-20.4%,,
CCN=C1SC(CC(=O)NC(C)c2ccccc2)C(=O)N1CC (stereo not given),-3.35% (inactive),8.53%,,
CN(Cc1ccccc1)S(=O)(=O)c1ccc(OCC(=O)Nc2cccc([N+](=O)[O-])c2)cc1,,18.8%,,inactive
O=C(CC1C(=O)NCCN1Cc1cccc(F)c1)NC1CCCCC1 (stereo not given),-0.615% (inactive),13.2%,,
COc1ccc2oc(C(=O)OC(C)C(=O)Nc3ccc(N4CCOCC4)cc3)c(C)c2c1 (stereo not given),,-30.5%,7.31 µM (active),

SMILES,"lipid storage change, negative = inhibition",cell number change,Potency,outcome
Cc1ccc(S(=O)(=O)Nc2cccc(-c3ccc4nnc(C)n4n3)c2)s1,,7.02%,,inactive
CC1(C)CC(=O)C2=C(C1)N=C1SCCC(=O)N1C2c1ccccc1 (stereo not given),18.4% (inactive),9.02%,,
CC(=O)C(Cc1ccccc1)NC(=O)COC(=O)CCN1C(=O)C2CC=CCC2C1=O (stereo not given),11% (inactive),7.02%,,
COC(=O)CC(NC(=O)C1CC1)c1ccc2c(c1)OCO2 (stereo not given),4.85% (inactive),,,
COc1ccc(N2CCCC2)c(NC(=O)c2ccc([N+](=O)[O-])o2)c1,,16.1%,10.3 µM (active),
N#C/C(=N\Nc1ccc(F)cc1)C(=N)N1CCCCCC1,-5.17% (inactive),0.927%,,
Cc1ccc(NC(=O)c2cccs2)cc1[N+](=O)[O-],6.94% (inactive),-1.31%,,
CC(C)C12CN3CC(C(C)C)(CN(C1)C3(C)C)C2=O,28.2% (inactive),8.23%,,
O=C(Cc1ccccc1)Nc1nc2ccccc2s1,-4.4% (inactive),-15.5%,,
O=C(/C=C/c1cccc([N+](=O)[O-])c1)N1CCN(c2ccc(F)cc2)CC1,,2.7%,20.6 µM (active),
CC(=O)NC(c1cccs1)c1cc(F)c2cccnc2c1O (stereo not given),,,8.4% and -17.4%,
CCOC(=O)N1CCN(C(=O)c2ccc3c(=O)n(CCc4ccc(OC)c(OC)c4)c(=O)[nH]c3c2)CC1,,12.7%,1.3 µM (active),
Cc1c(Br)cc(C(=O)O)c(C)c1C,,-29.4%,25.9 µM (active),
O=[N+]([O-])/C=C/c1cn(Cc2ccccc2)c2ccccc12,,,10.3 µM (active),
COc1ccc(Oc2cccc(Cl)c2CNC(=O)CCCC(=O)O)cc1,19% (inactive),-4.23%,,
CC(C)(C)[C@H]1CCC(=O)N([C@H](CN=[N+]=[N-])Cc2ccccc2)CC1,1.61% (inactive),22%,,
COc1ccc([N+](=O)[O-])cc1NC(=O)c1cccs1,10.1% (inactive),,,
CN1CCN(c2nc(-c3cccnc3)nc3scc(-c4ccccc4)c23)CC1,,,,inactive
Cc1ccccc1-n1ncc2c1CC(C)(C)CC2NC(=O)CCN1CCCCC1=O (stereo not given),-16.5% (inactive),-9.29%,,
CCOc1ccc(N(CC(=O)NCC2CCCO2)S(=O)(=O)c2ccc(OC)c(OC)c2)cc1 (stereo not given),4.7% (inactive),14.4%,,
O=[N+]([O-])c1ccc(CN2CCCCCC2)s1,-6.35% (inactive),-8.81%,,
O=C(Nc1nnc(C2CC2)s1)c1cccc(S(=O)(=O)N2CC(c3ccccc3)CC2=O)c1 (stereo not given),14.3% [at 9.22 µM] (inactive),,,
CS(=O)(=O)c1ccc(C(=O)NC2CCCCC2)cc1,19.9% (inactive),6.12%,,
